Source: PubChem
TrxR1 inh = qHTS Assay for Inhibitors of Mammalian Selenoprotein Thioredoxin Reductase 1 (TrxR1): qHTS; Thioredoxin reductase 1, cytoplasmic (Rattus norvegicus), O89049; recombinant rTrxR1, NADPH fluorescence consumption, selenite substrate; Potency, µM (titrated, usually from 114 µM), hits mostly inhibitors; 390,000 tested, 1% active; further: nearly all actives have a fitted effect of over 65% in size
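Rat TrxR1 (90 nM in the dispensed reagent) was pre-reduced with 400 uM NADPH for 5 min at room temperature, then incubated with compound for 15 min. After 400 uM selenite was added, NADPH fluorescence (Ex 340/Em 450 nm) was followed for 8 min.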
TrxR1 substrate = qHTS Assay for Substrates of Mammalian Selenoprotein Thioredoxin Reductase 1 (TrxR1): qHTS; Thioredoxin reductase 1, cytoplasmic (Rattus norvegicus), O89049; purified TrxR1 substrate turnover, NADPH consumption readout; Potency, µM (doses to about 114 µM); 390,000 tested, 0.01% active; AID 588456, 2011; further: nearly all actives have a fitted effect of over 50% in size
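Rat TrxR1, dispensed at 90 nM, was prereduced with 400 uM NADPH (final) for 5 min at ~22 deg C, then incubated with compound 15 min before 400 uM selenite. A first-read NADPH fluorescence drop versus no-compound background flagged substrates.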
mIDH1 inhibitor = qHTS for Inhibitors of mutant isocitrate dehydrogenase 1 (IDH1): qHTS | Isocitrate dehydrogenase [NADP] cytoplasmic (Homo sapiens), O75874 | IDH1-R132H enzyme, NADPH consumption, diaphorase/resazurin fluorescence | Potency, µM (doses to about 76.6 µM), usual class: inhibitors | 390,000 tested, 0.093% active; further: nearly all actives have a fitted effect of over 65% in size
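IDH1-R132H (0.5 ug/mL dispensed) in pH 7.5 Tris buffer was preincubated 30 min with compound, then given a substrate mix of 0.016 mM NADPH and 2 mM alpha-KG for 80 min at room temperature; remaining NADPH was read by diaphorase/resazurin fluorescence.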
GLS inh = qHTS for Inhibitors of Glutaminase (GLS). Glutaminase kidney isoform, mitochondrial (Homo sapiens), O94925. GLS enzymatic activity, qHTS titration. Potency, µM (titrated, usually from 45.5 µM), actives largely listed as inhibitors. 410,000 tested, 0.21% active. AID 624170, 2012
Target sequence (O94925 whole entry, looked up, canonical isoform): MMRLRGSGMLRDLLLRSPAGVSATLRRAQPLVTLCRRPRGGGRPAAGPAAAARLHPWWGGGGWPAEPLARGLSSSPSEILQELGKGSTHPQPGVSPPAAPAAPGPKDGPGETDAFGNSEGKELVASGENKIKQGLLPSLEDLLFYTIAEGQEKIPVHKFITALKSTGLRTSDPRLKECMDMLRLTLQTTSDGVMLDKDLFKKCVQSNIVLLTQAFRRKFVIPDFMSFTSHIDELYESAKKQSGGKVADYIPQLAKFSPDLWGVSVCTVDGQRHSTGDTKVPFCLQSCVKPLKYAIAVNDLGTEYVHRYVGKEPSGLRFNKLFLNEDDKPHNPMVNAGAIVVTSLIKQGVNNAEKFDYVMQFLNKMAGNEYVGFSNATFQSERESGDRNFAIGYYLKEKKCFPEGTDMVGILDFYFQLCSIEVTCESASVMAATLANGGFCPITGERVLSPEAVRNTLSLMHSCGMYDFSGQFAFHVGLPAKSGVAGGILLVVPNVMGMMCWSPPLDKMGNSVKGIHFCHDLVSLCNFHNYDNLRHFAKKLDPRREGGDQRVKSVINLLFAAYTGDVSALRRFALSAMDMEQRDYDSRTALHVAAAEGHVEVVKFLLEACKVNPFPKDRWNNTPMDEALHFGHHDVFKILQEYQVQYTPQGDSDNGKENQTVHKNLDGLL
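Compounds were pin-transferred onto hKGA, after which L-glutamine (1 mM solution) and a detection mix of glutamate oxidase, HRP and Amplex Red were added. Initial and 30 min RT fluorescence reads were collected.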
Large screens that a line does not name were inactive; ! = not active in a repeat. Compounds with a hit are over-represented: about 1.2% of the library has one in this group of screens. The call rests on the fitted dose curve; in most records, active means well fitted curve in the direction sought with a large enough effect; inconclusive means small, poorly fitted or top-dose-only effect, or another doubt; inactive means no such curve, though single readings can be large; an effect the other way counts as inactive or inconclusive.

O=C(NC1CC1)c1ccc(Cn2c(SCc3cccc(F)c3)nc3cccnc32)cc1	none
Cn1nnnc1SCC1=C(C(=O)O)N2C(=O)[C@@H](NC(=O)[C@H](O)c3ccccc3)[C@H]2SC1	GLS inh 10µM
CC(c1ccc(F)cc1)n1c(-c2ccc3ccccc3n2)n[nH]c1=S (stereo not drawn)	TrxR1 inh inconclusive, GLS inh 13µM
COc1ccc(-c2n[nH]c3c2C(c2ccc(O)cc2)N(c2ccc(Br)cc2)C3=O)cc1 (stereo not drawn)	none
Cc1ccc(S(=O)(=O)/N=C2/C=C(C3C(=O)CC(C)(C)CC3=O)C(=O)c3ccccc32)cc1	TrxR1 inh 18µM, GLS inh inconclusive
O=C(Nc1ccc(C(=O)N2CCCCC2)cc1)c1ccc(Br)cc1	none
Cc1cc(C)nc(N2N=C(C(C)(C)C)CC2=O)n1	TrxR1 inh 39.8µM
O=C(COc1ccccc1F)Nc1ccc2nc(SCC(=O)N3CCc4ccccc43)sc2c1	none
Oc1ccccc1/C=N/c1c(-c2ccco2)nc2ccccn12	TrxR1 inh 79µM
COc1ccc(C(=O)CSc2nnc(-c3ccco3)c(-c3ccco3)n2)cc1	TrxR1 inh 8.91µM
Cc1ccc(/C=C2/NC(=O)N(c3ccccc3)C2=O)o1	TrxR1 inh 50µM
CC(=O)NCc1ccc(C(=O)CSc2nnc(-c3ccncc3)n2Cc2ccccc2)o1	TrxR1 inh 16µM
COc1ccc(CCNc2ncnc3onc(C)c23)c(OC)c1	none
CCOc1ccc(-c2cc3nc(C4CCN(C(=O)OC(C)(C)C)CC4)c(C(=O)Nc4c(C)cccc4C)cn3n2)cc1	none
CC(C)(C)c1ccc(C(=O)Nc2ccc(NC(=O)c3ccc(Cl)c(Cl)c3)cc2)cc1	none
COC(=O)c1cc(NC(=O)Cn2nc(-c3ccc(C)c(C)c3)ccc2=O)cc(C(=O)OC)c1	none
O=C(N/N=C/c1cn(Cc2cccc(F)c2)c2ccccc12)c1cc(O)cc(O)c1	GLS inh 2.5µM
CN(C)c1ccc(CNC(=O)C2CCN(c3nnc(-n4cccc4)s3)CC2)cc1	none
CCC(=O)C(Cc1ccccc1)(Cc1ccccc1)CC(C)N(C)C (stereo not drawn)	none (no result: TrxR1 inh, TrxR1 substrate, mIDH1 inhibitor)
CN(C)c1ccc(O)c2c1CC1CC3[C@@H](N(C)C)C(=O)C(C(N)=O)=C(O)[C@]3(O)C(=O)C1=C2O (stereo partly drawn)	none (no result: mIDH1 inhibitor)
CCC(=O)N(CCC(c1ccco1)c1ccccc1OC)Cc1cccs1 (stereo not drawn)	TrxR1 inh 35µM (no result: GLS inh)
Cc1ccc(NC(=O)COc2ccc3oc4c(c3c2)CCCC4)c(C)c1	none
Cc1cc(-c2onc(C)c2C(=O)N/N=C/c2ccccc2)no1	none
Cc1ccc(N2C(=O)[C@@H]3[C@H](C2=O)C2CCCN2[C@@H]3C(=O)c2ccccc2)cc1 (stereo partly drawn)	none
O=C(c1ccc(-c2cccc(C(F)(F)F)c2)o1)N1CCOCC1	none
Cc1cc(C)c(S(=O)(=O)c2ccccc2)c(Cl)n1	none
COc1ccc(NC(=O)Cc2csc(COc3cccc(C)c3)n2)c(OC)c1	none
O=C(c1ccco1)N(CCC(c1ccccc1)c1ccco1)Cc1ccco1 (stereo not drawn)	TrxR1 inh inconclusive, GLS inh inconclusive
CC/C=C(\C(=O)N[C@H]1C(=O)N2C(C(=O)OCOC(=O)C(C)(C)C)=C(COC(N)=O)CS[C@H]12)c1csc(N)n1	none (no result: TrxR1 inh, TrxR1 substrate, mIDH1 inhibitor)
CC(=O)N(CCC(c1ccccc1)c1ccco1)Cc1cccs1 (stereo not drawn)	TrxR1 inh 25µM
O=S(=O)(c1ccc2nc(-c3ccco3)c(-c3ccco3)nc2c1)N1CCOCC1	TrxR1 inh 3.98µM
O=C(O)c1cccc(N2C(=O)C=CC2=O)c1	none (no result: TrxR1 inh, TrxR1 substrate)
CCOc1ccc(CNC(=O)CSc2c3c(nc4cc(Cl)ccc24)CCCC3)cc1	none
CC1(C)Cc2c(cnn2-c2ccc(F)cc2)C(NC(=O)c2ccco2)C1 (stereo not drawn)	none
CCOC(=O)c1c(/N=C/c2ccc(C)cc2O)sc2c1CCN(C)C2	GLS inh 10µM
O=C(CCN1C(=O)/C(=C/c2cccs2)SC1=S)Nc1ccc(C(=O)O)cc1	none
c1ccc(CN=C(NCc2ccccc2)NCc2ccccc2)cc1	none
CCC(C)NC(=O)c1ccc2nc(-c3ccco3)c(-c3ccco3)nc2c1 (stereo not drawn)	TrxR1 inh 2.82µM (no result: mIDH1 inhibitor, GLS inh)
NC(=O)CSc1oc(-c2ccco2)nc1S(=O)(=O)c1ccc(Cl)cc1	TrxR1 inh inconclusive
COc1cccc(NC(=O)c2ccc(-c3ccccc3[N+](=O)[O-])o2)c1	TrxR1 inh 16µM
OCCN(CCO)c1ccc(/C=C/c2ccnc3ccccc23)cc1	none (no result: mIDH1 inhibitor, GLS inh)
CCOc1ccc(C(C)=O)cc1COC(=O)c1ccccc1C(=O)N(C)Cc1ccccc1	TrxR1 inh 50µM
COc1ccc(C(NC(=O)/C=C/c2ccco2)c2ccc(OC)c(OC)c2)cc1OC	TrxR1 inh 4.5µM
CCCS(=O)(=O)c1nnnn1-c1cccc(OC)c1	TrxR1 inh 3.5µM
C=CCN1C(=O)c2ccc(C(=O)N(C)Cc3ccc(C)o3)cc2C1=O	TrxR1 inh inconclusive
Nc1nc2ncn(COCCO)c2c(=O)[nH]1	none (no result: mIDH1 inhibitor, GLS inh)
NC(=S)N=Nc1ccc(NN=C(N)N)cc1	TrxR1 inh 20µM
COCCN(CCOC)Cc1c(O)ccc2c1O/C(=C\c1ccco1)C2=O	TrxR1 inh 79.4µM
CCC(=O)N1CCc2cc(Br)cc(S(=O)(=O)N3CCCC(C(=O)Nc4cc(C)ccc4OC)C3)c21 (stereo not drawn)	TrxR1 inh 89µM
O=C1CSC(=S)N1/N=C/c1cc(Br)c(O)c(Br)c1	TrxR1 inh 79µM, GLS inh inconclusive
COc1ccc(Br)cc1C1C(C(=O)Nc2ccc(C)cc2C)=C(C)Nc2ncnn21 (stereo not drawn)	none
COc1ccc(S(=O)(=O)NCCc2sc(C)nc2C)cc1F	none
Nc1c(Cl)cc(-c2csc(N3CCCC3c3nc4cc(Cl)c(N5CCCCC5)cc4n3CCCO)n2)cc1Cl (stereo not drawn)	none
CCOc1ccccc1N(C)C(=O)CCS(=O)(=O)c1ccc2c(c1)NC(=O)C(C)S2 (stereo not drawn)	TrxR1 inh 70.8µM
COCCN1C(=O)CC(NNC(=O)c2ccc(S(=O)(=O)N3CCCC3)cc2)C1=O (stereo not drawn)	GLS inh 10µM
COc1cc(/C=N/N2C(=O)CSC2=S)ccc1O	TrxR1 inh 32µM
COc1cc2c(C#N)c(N3CCCC3)nc(N)c2c(N)n1	TrxR1 substrate 15.8µM!
CC1=C(C(=O)Nc2ccccc2)C(c2ccccn2)n2ncnc2N1 (stereo not drawn)	none
COc1ccc(-c2cc(=O)c3c(OC)c(OC)c(OC)c(OC)c3o2)cc1OC	none
Cc1nc(-c2ccc(O)c(O)c2)cs1	GLS inh 11µM
NC(=O)c1ccccc1NC(=S)NC(=O)CCc1ccccc1	none
CCN(CC)c1ccc(C(=O)NCc2ccc3c(c2)CCN3C(=O)c2ccccc2)cc1	none
